Shown are actives, neighbours in structure and some others; about 2.5% of the full set was active somewhere.
GRK2 aptamer HTS: human GRK2 inhibition via aptamer displacement; P25098; bead flow cytometry, FAM-aptamer displacement from GRK2; inhibition of aptamer binding, % at 10 µM; actives 0.59% (n = 330,000); AID 488847;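 active = inhibition of aptamer binding above 40%, roughly 3 SD of noise, on plates passing a quality check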;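 also: median bead fluorescence of bound FAM aptamer so fluorescent compounds give negative values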
Target sequence (P25098 whole entry, looked up): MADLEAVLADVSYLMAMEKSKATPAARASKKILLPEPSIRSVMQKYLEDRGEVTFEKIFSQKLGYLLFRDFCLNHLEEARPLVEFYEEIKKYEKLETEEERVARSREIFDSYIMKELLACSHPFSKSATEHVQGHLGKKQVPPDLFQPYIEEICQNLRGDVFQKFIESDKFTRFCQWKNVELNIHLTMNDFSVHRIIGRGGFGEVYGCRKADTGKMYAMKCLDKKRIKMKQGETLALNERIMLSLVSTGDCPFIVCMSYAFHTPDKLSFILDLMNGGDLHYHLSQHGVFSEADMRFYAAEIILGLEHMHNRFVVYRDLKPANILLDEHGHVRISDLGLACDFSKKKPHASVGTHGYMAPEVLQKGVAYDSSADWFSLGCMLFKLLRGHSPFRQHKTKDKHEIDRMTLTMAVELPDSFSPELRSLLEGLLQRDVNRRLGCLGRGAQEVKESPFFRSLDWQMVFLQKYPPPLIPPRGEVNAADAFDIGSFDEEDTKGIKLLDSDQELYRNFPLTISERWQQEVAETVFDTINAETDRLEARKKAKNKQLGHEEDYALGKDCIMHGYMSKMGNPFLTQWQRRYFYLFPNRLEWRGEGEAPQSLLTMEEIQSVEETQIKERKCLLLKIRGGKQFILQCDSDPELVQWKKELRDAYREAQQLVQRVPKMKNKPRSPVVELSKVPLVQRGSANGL
MEKK2wt PB1 HTS: raises or lowers MEK5 binding to wildtype human MEKK2 PB1 domain; binding response (% of control), % at 10 µM; bead flow cytometry, Alexa488-MEK5 binding to MEKK2 WT; actives lie on both sides; Q9Y2U5; AID 1531; actives 1.1% (n = 290,000); in the data active = binding response below about 67% or above about 130%
MEKK2mut PB1 HTS: signal of MEK5 binding to mutant human MEKK2 PB1 domain; percent response, % at 10 µM; actives 0.35% (n = 290,000); bead flow cytometry, Alexa488-MEK5 binding to MEKK2 mutant; in the data active = percent response above about 24%, passing the limit was not always enough
MEKK3 PB1 HTS: MEKK3-MEK5 PB1 interaction, increase or decrease. actives 1.4% (n = 290,000). bead-based flow cytometry, Alexa488-MEK5 binding to MEKK3; actives lie on both sides; 0 = blocked by unlabeled MEK5, 100 = vehicle. Q99759. binding response (% of control), % at 10 µM;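 active = binding response more than 3 SD above or below the average of its plate-row segment, actives on both sides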;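 also: Alexa488 bead fluorescence after subtracting the streptavidin-only scavenger bead signal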
GRK2 CP1: confirmation of human GRK2 inhibitors displacing RNA aptamer; shares compounds with GRK2 aptamer HTS; bead-bound GRK2, FAM-aptamer displacement, flow cytometry; aptamer displacement, % at 10 µM; actives 4% (n = 2,000); AID 504451;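 active = aptamer displacement above 40%, near three times the noise of non-fluorescent compounds, on plates passing quality checks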;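 also: negative values mostly reflect intrinsic compound fluorescence rather than true enhancement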
Aptamer quench 1: fluorescent aptamer quenching in GRK2 counter-screen dose response | Fluorescent RNA aptamer beads, flow cytometry; hits give high values | fluorescence change (kMESF span), kMESF (test concentration not listed) | 110 tested, under 10 active | shares compounds with GRK2 aptamer HTS | AID 504521;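 active = compounds whose bead fluorescence drops by more than 37 kMESF across the dose range, marking them as dye quenchers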
Aptamer quench SP: aptamer fluorescence quenching in GRK2 counter-screen | shares compounds with GRK2 aptamer HTS | Carboxyfluorescein RNA aptamer on beads, flow cytometry quenching; hits give low values | fluorescence response (% of DMSO), % at 10 µM | 2,000 tested, under 10 active;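 active = compounds that quench the bead-bound fluorescent RNA probe, cutting fluorescence to under half of the solvent control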;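 also: counterscreen run without GRK2 so only probe quenching by compound is measured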
GRK2 CP2: human GRK2 inhibition confirmation, cherry pick 2 | shares compounds with GRK2 aptamer HTS | bead-bound GRK2, FAM-aptamer displacement, flow cytometry | inhibition of aptamer binding, % at 10 µM | 360 tested, under 10 active | AID 504782;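 active = inhibition of aptamer binding above 40%, about triple the noise seen with nonglowing compounds, on plates passing quality control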;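 also: negative values mostly come from compounds that fluoresce themselves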
FAM quench SP: aptamer fluorescence quenching in GRK2 counter-screen. carboxyfluorescein RNA aptamer beads, flow cytometry quenching; hits give low values. 360 tested, under 10 active. AID 588494. fluorescence response vs DMSO, % at 10 µM. shares compounds with GRK2 aptamer HTS;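 active = response vs DMSO under 50%, meaning signal dropped by over half, treated as fluorescence quencher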;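 also: labelled aptamer on streptavidin beads without GRK2 as a quench counter-screen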
Each line names hits and unclear results; the compound was inactive in the other large screens (follow-up assays come after a bar, where shown).

Cc1cc(C)c2sc(N(CCN(C)C)C(=O)c3ccc4ccccc4c3)nc2c1	none
COc1ccc(OCC(=O)N/N=c2\oc3c(OC)cccc3cc2C(N)=O)cc1	none
CC1CCN(c2ccc([N+](=O)[O-])cn2)CC1	GRK2 aptamer HTS 55.0 | GRK2 CP2 inactive | FAM quench SP inactive
Cc1c(NC(=O)OCCNC(=O)Nc2ccccc2)sc(=S)n1C	none
O=Cc1c(NCc2ccc(Cl)cc2)c2ccccc2[nH]c1=O	GRK2 aptamer HTS 100 | GRK2 CP1 inactive | Aptamer quench SP inactive
Cc1ccc(Nc2nc(N)nc(CSCCO)n2)cc1	none
COc1ccccc1Oc1nc2ccccn2c(=O)c1/C=C(\C#N)C(=O)Nc1c(C)n(C)n(-c2ccccc2)c1=O	none
COc1ccc(S(=O)(=O)N2CCc3ccccc32)cc1C(=O)N1CCN(C=O)CC1	none (no result: MEKK2wt PB1 HTS, MEKK2mut PB1 HTS, MEKK3 PB1 HTS)
COc1ccc(C(=O)OCC(=O)Nc2ccc(N3CCOCC3)cc2)cc1	none (no result: MEKK2wt PB1 HTS, MEKK2mut PB1 HTS, MEKK3 PB1 HTS)
CCn1c(CNC(=O)c2ccco2)nnc1SCC(=O)c1ccc(F)cc1	none
CCOCN(C(=O)Cn1c(CO)nc2ccccc21)c1c(C)cccc1CC	none
CC1CCN(C(C(=O)Nc2ccc3c(c2)OCO3)c2ccccc2)CC1 (stereo not drawn)	GRK2 aptamer HTS 43 | GRK2 CP1 inactive | Aptamer quench SP inactive
CCOc1cccc(/C(O)=C2/C(=O)C(=O)N(CCOC)C2c2ccco2)c1 (stereo not drawn)	GRK2 aptamer HTS 47.0 | GRK2 CP1 inactive | Aptamer quench SP inactive
CC1(C(=O)c2ccccc2)C2c3c(ccc4ccccc34)OC(=O)C21C(=O)N1CCOCC1 (stereo not drawn)	none
CCn1cc(C(=O)NC(C)C)c(=O)c2cc(F)c(N3CCN(C(=O)c4ccco4)CC3)cc21	GRK2 aptamer HTS 88 | GRK2 CP1 inactive | Aptamer quench SP inactive
COCCN(C(=O)CCC(=O)Nc1cc(C)on1)C(C(=O)NC1CCCC1)c1ccccc1F (stereo not drawn)	none
CCCc1c(C(=O)N/N=C(\C)CCc2ccccc2)nnn1-c1nonc1N	GRK2 aptamer HTS 70 | GRK2 CP1 inactive | Aptamer quench SP inactive
CCOc1ccc(NC2CCCCC2NS(=O)(=O)c2ccccc2)cc1 (stereo not drawn)	GRK2 aptamer HTS 49.0 | GRK2 CP1 inactive | Aptamer quench SP inactive
Cc1ccc(N(CC(=O)NCc2ccc3c(c2)OCO3)S(=O)(=O)c2c(C)noc2C)cc1	none
COc1ccc(-n2c(C)c(C)c3c(N)ncnc32)cc1	none
CCN1CCN(Cc2ccc(NC(=O)c3cc(NC(=O)c4ccno4)cc(OC)c3)cc2C(F)(F)F)CC1	none
CCOC(=O)C(NC(=O)CC(C)C)(Nc1sc(C)c(CC)c1C#N)C(F)(F)F (stereo not drawn)	none
COc1ccc(NS(=O)(=O)c2ccc(OC)c(NC(=O)CCC3CCCC3)c2)cc1	none
Cc1ccc(C(=O)CSc2nc3ccccc3c(=O)[nH]2)cc1C	GRK2 aptamer HTS 61 | GRK2 CP1 inactive | Aptamer quench SP inactive
CC(=O)NCCNc1nc2c(-c3cccc(C)c3)nnn2c2ccccc12	GRK2 aptamer HTS 65 | GRK2 CP1 inactive | Aptamer quench SP inactive
COCCNC(=O)c1ccc(CS(=O)(=O)c2ccccc2OC)o1	GRK2 aptamer HTS 50.0 | GRK2 CP1 inactive | Aptamer quench SP inactive
CCCCCCCCS(=O)c1sc2nc3c(cc2c1N)CCCC3 (stereo not drawn)	none
CCC(=O)c1ccc(-c2ccccc2)cc1	none
CC(=O)Nc1ccc(NC(=O)COC(=O)Cn2cnc3ccccc32)cc1	none (no result: MEKK2wt PB1 HTS, MEKK2mut PB1 HTS, MEKK3 PB1 HTS)
CCCC(=O)NCc1ccc2c(c1)cc(C)n2C	none
COCCn1nnnc1C(c1ccccn1)N1CCN(c2cc(Cl)ccc2C)CC1 (stereo not drawn)	GRK2 aptamer HTS 97 | GRK2 CP1 inactive | Aptamer quench SP inactive
Cc1ccc(N(CC(O)Cn2c3ccccc3c3ccccc32)S(C)(=O)=O)cc1 (stereo not drawn)	GRK2 aptamer HTS 54 | GRK2 CP1 inactive | Aptamer quench SP inactive
COC(=O)C1CCN(C(=O)C23CCC(C)(C(=O)O2)C3(C)C)CC1 (stereo not drawn)	none
O=C(N/N=C/c1ccc(O)cc1)c1[nH]c2ccc(Br)cc2c1-c1ccccc1	GRK2 aptamer HTS 51 | GRK2 CP1 inactive | Aptamer quench SP inactive
CCCCCCn1c(C)nc2c(c1=O)c1nc3ccccc3nc1n2/N=C/c1ccco1	none
Nc1ccc(Nc2ccc([N+](=O)[O-])cc2[N+](=O)[O-])cc1	GRK2 aptamer HTS 84 | GRK2 CP1 inactive | Aptamer quench SP inactive
CCCc1cc(=O)[nH]c(SCC(=O)Nc2nc(-c3ccccc3)cs2)n1	none
Cn1cccc2[nH]c(=O)nc1-2	none
CCOC(=O)c1cc(=O)n2nc(-c3ccccc3F)nc2s1	none
O=C(O)Cn1c2ccccc2c2ccccc21	none
COc1ccccc1NC(=O)Nc1ccc(NC(=O)c2ccccc2O)cc1	GRK2 aptamer HTS 92.0 | GRK2 CP1 inactive | Aptamer quench SP inactive
COc1cnn(-c2ccc(C)cc2)c(=O)c1Cl	none
COc1ccc(S(=O)(=O)NCc2ccc3c(c2)OCO3)cc1C	GRK2 aptamer HTS 71 | GRK2 CP1 inactive | Aptamer quench SP inactive
Cc1cc(NCC(c2ccccc2)c2ccccc2)n2ncnc2n1	none
COc1cccc(C(NC(C)=O)c2ccc3cccnc3c2O)c1 (stereo not drawn)	GRK2 aptamer HTS 80 | GRK2 CP1 inactive | Aptamer quench SP inactive
CCc1cccc(NC(=O)C2CCCN(c3ncnc4c3nc3n4CCCCC3)C2)c1 (stereo not drawn)	none | GRK2 CP1 inactive | Aptamer quench SP inactive
S=C(Nc1ccccc1)N1CCN(c2ccc(N3CCOCC3)nn2)CC1	none | GRK2 CP1 inactive | Aptamer quench SP inactive
O=[N+]([O-])c1cccc2c(S(=O)(=O)N3CCOCC3)cccc12	GRK2 aptamer HTS 89 | GRK2 CP1 inactive | Aptamer quench SP inactive
CCOC(=O)CCn1nc(-c2ccc(C)cc2)c2ccccc2c1=O	none
O=C(NO)c1cc(OCC(F)(F)F)ccc1OCC(F)(F)F	none
c1ccc(N2CCCCC2)c(Nc2nc3ccccc3n3cnnc23)c1	none

Screening results (PubChem)
